Compound activity as filed in PubChem BioAssay.
Most compounds without a hit are left out; they make up all but 1.9% or so of the library.
Efa HMGR inh = inhibitors of class II HMG-CoA reductase from Enterococcus faecalis | purified E. faecalis HMGR, NADPH absorbance 340 nm kinetic | AID 1066 | actives 0.41% (n = 190,000) | inhibition, % at 10 µM;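 active = inhibition above a set limit, the median over all tested compounds plus 3 SD, cut at about 9.5% in these data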;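 note: enzyme runs in reverse so mevalonate oxidation gives rising NADPH absorbance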
Insulin prom up = MIN6 insulin promoter up-regulation; actives 0.3% (n = 190,000); z-score at 5 µM; MIN6 insulin promoter-GFP reporter, high-content imaging; stronger effect = higher value;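 active = z-score above 3 at 5 µM with at least 500 cells counted in the well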
INS promoter inh = TRM-6 insulin promoter activity inhibition; AID 1273; inhibition, % at 2 µM; TRM-6 cells (human fetal islet line), insulin promoter-eGFP reporter, imaging; reporter expression induced with tamoxifen; actives 0.9% (n = 130,000);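 active = inhibition above the mean plus 3 SD, with well images judged a real hit on visual review, cut at about 60% in these data, passing the limit was not always enough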
Autophagy mod = modulators of autophagy | calls only at 10 µM (by protocol) | MEF GFP-LC3 puncta imaging; test concentration mostly 10 µM | AID 463193 | actives 0.98% (n = 190,000);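 active = percentage of spot-positive cells more than 3 SD above its plate mean, without a fluorescence outlier flag or 80% toxicity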
Hits are given with their value; - = inactive; ? = inconclusive; . = no result given; + = active, no number.

SMILES	Efa HMGR inh	Insulin prom up	INS promoter inh	Autophagy mod
CNC(=O)c1ccccc1Sc1ccccc1C#N	-	-	-	-
COc1cccc(Nc2c3c(nc4c(-c5ccccc5)c(C)nn24)CCC3)c1	-	-	93.8	-
CC(C)n1cc(/C=C2/NC(=O)N(c3cccc(Cl)c3)C2=O)c2ccccc21	-	-	-	+
N#C/C(=C\c1ccc([N+](=O)[O-])o1)c1nc2ccccc2[nH]1	-	?	.	-
Cc1sc2c(c1C)C(=O)/C(=C\Nc1ccncc1)S(=O)(=O)N2C	.	-	.	.
O=C(Nc1nc2ccccc2n1Cc1ccccc1)c1ccc(COc2ccccc2[N+](=O)[O-])o1	-	.	-	+
COCCNC(=O)/C(C#N)=C/C=C/c1ccccc1[N+](=O)[O-]	-	-	.	-
CC1CCc2c(nc3ncnn3c2NCCc2ccccc2F)C1 (configuration not stated)	-	-	-	-
CCCCSCCCNC(=S)Nc1ccccc1C	-	.	-	-
OC1(c2cn(Cc3ccccc3)nn2)CCCCC1	-	5.88	.	-
CCOC(=O)c1c(-c2ccccc2)csc1NC(=O)CSc1ccccc1	-	-	.	-
O=C(Oc1cccc(NC2=NS(=O)(=O)c3ccccc32)c1)c1cccnc1	-	-	.	-
CC/C=C\[C@H](O)[C@H](O)C1=C(C)C(=O)[C@]2(O1)C(=O)N[C@@](OC)(C(=O)c1ccccc1)C2O (some centres not stated)	-	-	.	-
CC(C)(C)C(=O)/C(=C\c1ccc([N+](=O)[O-])cc1)n1cncn1	-	.	-	+
CCCCN1C(=S)SC(C)(C)C1/[N+]([O-])=C/c1ccc(S(=O)(=O)NC)cc1 (configuration not stated)	.	-	.	.
N=c1c(-c2nc3ccccc3[nH]2)cc(C(=O)c2cccs2)nn1-c1ccccc1	-	.	-	+
COc1ccc(NC(=O)C(Cl)=C(Cl)Cl)cn1	-	-	-	-
CCO[C@@H]1OC(C(=O)NCc2ccccc2)=C[C@H](c2ccc(Br)cc2)[C@H]1CCCO	-	-	.	-
NC1=NC(=O)S/C1=C\c1ccc(F)cc1	23.5	-	-	-
CC1=NN(c2ccc(C)cc2C)C(=O)C1C(c1ccccc1)C1C(=O)N(c2ccc(C)cc2C)N=C1C (configuration not stated)	9.6	-	-	-
Cc1c(C(c2ccc(O)cc2)c2c(C)n(C)n(-c3ccccc3)c2=O)c(=O)n(-c2ccccc2)n1C	-	.	-	-
Clc1ccc(C2=C3CCCCn4c(-c5ccccc5)c[n+](c43)C2)cc1	-	.	-	+
N#Cc1ccc(CSc2nnc(NC(=O)c3ccc4ncsc4c3)s2)cc1	-	4.4	.	-
Cc1ccc(NC(=O)COC(=O)c2ccc3c(c2)OCO3)c(C)c1	.	-	.	.
O=c1[nH]c(CN2CCN(CCO)CC2)nc2ccccc12	-	-	100.0	-
SMILES	Efa HMGR inh	Insulin prom up	INS promoter inh	Autophagy mod
Cc1nn(C(=O)c2ccco2)c(C)c1Br	-	.	66.7	-
CCN(c1ccccc1)S(=O)(=O)c1ccc(C(=O)Nc2nnc(C3CC3)o2)cc1	-	-	78	-
O=C(c1ccccc1)c1ccccc1C(=O)N1CCOCC1	-	-	90	-
CCOC(=O)c1c(O)cc(C)[nH]c1=O	.	-	.	.
CC(C)(C)NC(=O)/C=C/c1cccc(C(F)(F)F)c1	-	-	60	-
CCCn1c(N)c(C(=O)CSc2nc(C)cs2)c(=O)[nH]c1=O	-	-	76.9	-
Cc1nn(C)cc1CNC(=O)c1cnn2c1NC(c1ccc(Br)cc1)CC2C(F)(F)F (configuration not stated)	-	-	-	-
CCOC(=O)N(C)OC(=O)Nc1ccc(Cl)c(Cl)c1	-	-	-	-
CCOc1cc(/C=C2\SC(=O)N=C2N)ccc1O	-	-	-	-
O=C(CO/N=C/c1ccc(OC(F)F)cc1)NC1CCCCCC1	-	-	.	+
CC1(C)CC(=O)C2=C(C1)N=c1s/c(=C/c3ccc(F)c(F)c3)c(=O)n1C2c1ccc(F)cc1 (configuration not stated)	-	-	.	+
Cc1ccc(CO/N=C/C2=C(Cl)c3ccccc3CC2)cc1	-	-	79	-
COCCn1c(C)cc(C(=O)COc2ccc(C)nc2[N+](=O)[O-])c1C	13	-	.	-
CCOCCCNC(=O)c1c[nH]c2c(CC)cccc2c1=O	-	.	.	-
CC(=O)Nc1c(C(=O)C2CC2)oc2ccccc12	-	-	-	-
Cc1c(CNC(=O)c2cnn3c2NC(c2ccc(Br)cc2)CC3C(F)(F)F)cnn1C (configuration not stated)	-	-	81	-
FC(F)(F)c1ccccc1NC(=S)N1CCc2ccccc2C1	-	-	.	+
CCOC(=O)c1ccc(S(=O)(=O)Nc2ccc3cn[nH]c3c2)cc1	-	-	-	-
Cc1ccc2c(C)nc(/N=C(\N)NC(=O)N3c4ccccc4Sc4ccccc43)nc2c1	-	-	80	-
Cc1ccccc1OCC(=O)OC1CCN(C)CC1	-	8.6	-	-
Cn1nc(-c2ccc(NCCCO)c([N+](=O)[O-])c2)c2ccccc2c1=O	.	-	.	.
CN1CCN(CC(O)COc2ccc(Cl)cc2)CC1 (configuration not stated)	-	.	-	-
FC(F)(F)c1ccccc1NC(=S)NC1CCN(Cc2ccccc2)CC1	-	-	.	+
CC(C)C1C(C#N)=C(N)Oc2n[nH]c(-c3cccs3)c21 (configuration not stated)	-	-	.	-
CCCCCCNC(=O)C(C#N)c1nc2ccccc2nc1N1CCCC1 (configuration not stated)	-	-	.	+
SMILES	Efa HMGR inh	Insulin prom up	INS promoter inh	Autophagy mod
COC(=O)c1sc(NC(=O)/C=C/c2ccc(C)o2)nc1C	-	-	-	-
Cc1ccc(S(=O)(=O)NC(=O)c2ccc(-c3ccc(C)c4ccccc34)o2)cc1	-	-	-	-
Cc1ccc(O)c(CO)n1	.	-	.	.
CCOC(=O)c1ccc2c(c1)N(CC#N)C(=O)C(C)(C)O2	-	-	.	-
S=C(Nc1ccccc1Cl)NC1CCN(Cc2ccccc2)CC1	-	-	-	-
COc1ccc(-c2oc3ncnc(NCCN4CCOCC4)c3c2-c2ccc(OC)cc2)cc1	-	-	.	+
CCCOc1ccccc1NC(=O)Nc1ccccc1Cl	-	-	-	-
CCN1/C(=C2\OC(=S)N(C)C2=O)Sc2ccccc21	-	-	.	+
Cc1cc(NC(=O)CSc2nnc(C3COc4ccccc4O3)o2)no1 (configuration not stated)	-	-	-	+
CC(C)Cn1c(-c2ccncc2)n[nH]c1=S	-	-	-	-
Cc1ccc(NC(=S)N/N=C/c2c(C)[nH]c3ccccc23)cc1	-	-	.	+
CCCCCCNC(=O)C(C#N)c1nc2ccccc2nc1N1CCOCC1 (configuration not stated)	-	-	.	-
Cc1nc2c(sc3nc(N4CCOCC4)c4c(c32)CC(C)(C)OC4)c(-c2ccc(Cl)cc2)c1C(=O)O	.	-	.	.
COc1cc(C(=O)NCCN2CCCC2)cc(OC)c1OC	-	-	-	+
